# Test results reported in PubChem BioAssay AID624504 (Sanford-Burnham Center for Chemical Genomics, 2012).
# The whole screen tested about 5,000 compounds, of which about 3,900 (78%) were called active. Cut-off read from the data, not from the text of the source: active = inhibition above about 22%; inactive = the rest. The set was probably picked from earlier hits. These entries were drawn from the full list.
# Assay: fluorescence retest of MPTP screen hits in isolated mitochondria, single concentration (AID 624504);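 note: 0% = DMSO vehicle and 100% = positive control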
# Details: membrane potential, Rhodamine 123 fluorescence, at 10 µM, stronger effect = higher value
row,SMILES,inhibition
1,O=C(NCCOc1ccccc1F)Nc1ccc(Br)cc1,71.7% (active)
2,COc1cc(C(=O)Nc2oc(-c3ccccc3)c(-c3ccccc3)c2C#N)cc(OC)c1OC,63% (active)
3,O=C(Nc1cccc(-c2cccc(Cl)c2)c1)C1CCN(C2CCC2)CC1,-9.69% (inactive)
4,CCNS(=O)(=O)c1ccc(NC(=O)Nc2cccc(C(F)(F)F)c2)cc1,73.9% (active)
5,CSCCC(NC(=O)c1cc([N+](=O)[O-])cc([N+](=O)[O-])c1)c1nc2ccccc2[nH]1 (stereo not drawn),81.7% (active)
6,c1ccc2c(CSCc3nc4ccccc4[nH]3)cccc2c1,55.6% (active)
7,CCOC(=O)N1CCN(C(=O)c2ccc3c(c2)N(Cc2ccc(C)cc2)CCS3)CC1,63.9% (active)
8,FC(F)(F)COc1nc(N2CCCCC2)nc(N2CCNCC2)n1,-11.8% (inactive)
9,CCNCCC(=O)N1c2ccccc2Sc2ccc(NC(=O)OCC)cc21,-7.23% (inactive)
10,COC(=O)c1sccc1NC(=O)CSc1ccccc1NS(=O)(=O)c1cc(Cl)ccc1Cl,90.9% (active)
11,O=C(NCCc1ccc2c(c1)OCCO2)c1cc2ccccc2o1,51.1% (active)
12,Cc1c(C(=O)OC(C)C)sc(NC(=O)c2cccnc2)c1C#N,82.8% (active)
13,CCCc1nc2c(c(=O)c3ccccc3n2C)c(=O)n1C1CCCCCC1,19.4% (inactive)
14,N#C/C(=C(/O)Cc1cccc2ccccc12)c1nc2ccccc2s1,69.1% (active)
15,NS(=O)(=O)c1ccc(NC(=S)Nc2ccc(Br)c(Cl)c2)cc1,76% (active)
16,O=C(Nc1nc(-c2ccc3c(c2)OCO3)cs1)c1ccncc1,42.8% (active)
17,Cc1cc(C=O)c(C)n1-c1ccc(NC2CCCCC2)c([N+](=O)[O-])c1,41.9% (active)
18,CCc1ccc(Nc2n[n+](-c3ccccc3)c(-c3cccc(Cl)c3Cl)s2)cc1,86.2% (active)
19,CCOC(=O)N1CCN(C(=O)C2CCN(c3ncnc4c3sc3cccc(F)c34)CC2)CC1,94.4% (active)
20,CC(=O)c1c(C)[nH]c(C(=O)OCC(=O)Nc2sc3c(c2C#N)CCCC3)c1C,82.4% (active)
21,S=C(NCCc1ccccc1)NCc1ccccc1Cl,67.2% (active)
22,COc1cc2c3c(c1)/C(=C1/SC(=S)NC1=O)C(=O)N3C(C)(C)C=C2C,49.1% (active)
23,COc1cc(NC(=O)Nc2ccc(C)cc2)cc([N+](=O)[O-])c1,95.5% (active)
24,COc1cc(NC(=O)c2ccccc2NS(=O)(=O)c2ccc(Cl)s2)cc(OC)c1,75.8% (active)

row,SMILES,inhibition
1,FC(F)Oc1ccccc1NC(=S)Nc1cccc(Cl)c1Cl,44.5% (active)
2,Cc1nc2nc(SCC(=O)Nc3cccc(F)c3)[nH]c2cc1Br,81.1% (active)
3,CCSc1nsc(NC(=O)Nc2cccc(C(C)=O)c2)n1,83.6% (active)
4,C=CCC1(CC=C)CCCN1C(=O)c1cc(COc2ccc(-n3cncn3)cc2)on1,103% (active)
5,Cn1nccc1C(=O)NC1CCCc2c1cnn2-c1ccc(F)cc1F (stereo not drawn),101% (active)
6,S=C(Nc1ccccc1)Nc1ccc2ccccc2c1,89.2% (active)
7,O=C1c2ccccc2C2=Nc3ccccc3SC(c3ccccc3F)C12 (stereo not drawn),59% (active)
8,FC(F)(F)Oc1ccc(NC(=S)NCc2ccccc2)cc1,90.9% (active)
9,O=C(Nc1ccccc1)Nc1nnc(COc2ccccc2F)s1,60.4% (active)
10,Clc1ccc(-c2cc(C3CCNCC3)[nH]n2)c(Cl)c1,-10.4% (inactive)
11,CCOC(=O)c1ccc(NC(=O)Cn2cnc3cc(C)c(C)cc32)cc1,88.8% (active)
12,c1ccc2c(c1)CSc1sccc1C2=C1CCNCC1,-11.2% (inactive)
13,O=C1CC(c2ccccc2)=NN1c1ccc([N+](=O)[O-])cc1,77.6% (active)
14,O=C(Cc1ccc(-n2c(=O)[nH]c3ccccc3c2=O)cc1)N1CCN(c2cccc(Cl)c2)CC1,49.8% (active)
15,CC(C)(C)c1ccc(SCCc2ccncc2)cc1,98.5% (active)
16,S=C(NCc1ccc(Cl)cc1)NC1CCCCC1,92.6% (active)
17,CCC(C)(C)c1ccc(Oc2ccc(NC(=O)COC(=O)C3=COCCO3)cc2)cc1,55.3% (active)
18,COc1ccccc1Oc1ccc(S(=O)(=O)Nc2cccnc2)cc1,70.1% (active)
19,N=c1n(Cc2ccc(Cl)cc2)c2ccccc2n1CC(O)c1ccco1 (stereo not drawn),4.39% (inactive)
20,Cc1oc2c(F)c(F)c(F)c(F)c2c1S(=O)(=O)Nc1cccc(C(F)(F)F)c1,83.5% (active)
21,CC(C)c1ccc(NC(=S)NC2CC3C=CC2C3)cc1 (stereo not drawn),91% (active)
22,O=C(Cc1ccc(Cl)c(Cl)c1)Nc1ccc(SC(F)F)cc1,73.8% (active)
23,C=C1c2c(Cl)ccc(O)c2C(O)=C2C(=O)[C@]3(O)C(O)=C(C(N)=O)C(=O)[C@@H](N(C)C)[C@@H]3[C@@H](O)C12 (stereo partly drawn),-13.7% (inactive)
24,O=C(NC1CCN(Cc2ccccc2)CC1)c1cc(Br)c(Br)[nH]1,9.55% (inactive)

row,SMILES,inhibition
1,CCCc1cc(=S)n2c([nH]c3ccccc32)c1C#N,80.9% (active)
2,CC(=O)c1ccc(NC(=O)Nc2ccc([N+](=O)[O-])cc2C)cc1,90.3% (active)
3,Cc1cc(C)cc(OCC(=O)Nc2nc3ccc([N+](=O)[O-])cc3s2)c1,62.3% (active)
4,Oc1c(Cl)cc(Cl)c(Cl)c1Cc1c(O)c(Cl)cc(Cl)c1Cl,16.1% (inactive)
5,CSc1nsc(NC(=O)Nc2ccccc2)n1,89.7% (active)
6,CCCCC(=O)NNC(=S)NC(=O)C(c1ccccc1)c1ccccc1,-2.85% (inactive)
7,O=C(Nc1cccc(C(F)(F)F)c1)c1ccc(N2CCNCC2)c([N+](=O)[O-])c1,-27% (inactive)
8,CC(C)c1ccccc1OCC(O)CN(CC(O)COc1cccc2ccccc12)C(C)C (stereo not drawn),4.85% (inactive)
9,Cc1nc2c(OCc3ccc(Cl)cc3Cl)cccn2c1N(C)CC1CC1,105% (active)
10,Cc1cccc(NC(=S)Nc2ccc(Br)cc2)c1,102% (active)
11,Cc1cc(C(=O)CSc2nc(N)cc(=O)[nH]2)c(C)n1Cc1ccco1,46.4% (active)
12,O=C(Nc1cccc(S(=O)(=O)Nc2ccc(Cl)cc2)c1)c1ccc2c(c1)OCCO2,80.9% (active)
13,O=C(N/N=C/c1ccc(O)c(O)c1)C1c2ccccc2Oc2ccccc21,-9.84% (inactive)
14,Cc1cc(C)cc(NS(=O)(=O)c2ccc(Oc3ncc(C(F)(F)F)cc3Cl)cc2)c1,93.4% (active)
15,O=C(Cc1cccc2ccccc12)NNC(=O)Nc1ccc(Cl)cc1,85.8% (active)
16,O=C(Nc1nc2ccc([N+](=O)[O-])cc2s1)c1ccncc1,20.6% (active)
17,Cc1cccc(-c2nc3ccc(C(=O)NCCN4CCN(C)CC4)cc3nc2-c2cccc(C)c2)c1,-16.4% (inactive)
18,Cc1ccc(S(=O)(=O)Nc2ccc3ncccc3c2)cc1,72.7% (active)
19,Cc1cccc(COc2ccccc2/C=N/Nc2ccc([N+](=O)[O-])cc2)c1,81.5% (active)
20,CCN1CCC(O)(/C=C/c2ccc(C)cc2)C(C(=O)/C=C/c2ccc(C)cc2)C1 (stereo not drawn),-14.1% (inactive)
21,CC(C)CC(=O)N/C(N)=N/c1nc2ccccc2s1,50% (active)
22,S=C(NCc1ccc(Cl)cc1)NC12CC3CC(CC(C3)C1)C2,83.4% (active)
23,CCN1/C(=C\c2ccc3ccccc3[n+]2CC)Sc2cc(C)ccc21,96.3% (active)
24,O=C(Nc1ccccc1)c1ccccc1NC(=O)C(F)(F)F,85% (active)

row,SMILES,inhibition
1,Cc1oc2cc([N+](=O)[O-])c(O)c([N+](=O)[O-])c2c1C(=O)c1ccc(Br)cc1,61.8% (active)
2,CCCCCCc1cc2cc(-c3nnc(-c4ccccc4)o3)c(=O)oc2cc1O,1.15% (inactive)
3,Cc1[nH]n(-c2cccc(Cl)c2)c(=O)c1-c1ccc(Cl)cc1,98.6% (active)
4,CC(C)S(=O)(=O)c1csc(NC(=O)Nc2ccc(Cl)cc2)c1Cl,90.1% (active)
5,Cc1nn(Cc2ccccc2)c2c1C(c1ccccc1)C(C#N)=C(N)O2 (stereo not drawn),-0.3% (inactive)
6,N#Cc1c(-c2cccs2)nc(SCC(=O)c2ccc(Br)cc2)[nH]c1=O,61.2% (active)
7,Cn1nccc1NC(=O)Nc1ccc(OC(F)(F)F)cc1,73.2% (active)
8,S=C(Nc1cccc(Cl)c1)Nc1ccc2cn[nH]c2c1,92.7% (active)
9,O=C(Nc1cccc(F)c1)c1coc(=O)c(Br)c1,77.9% (active)
10,Cc1cc(NC(=O)Nc2ccc(Cl)cc2)n(-c2ccccc2)n1,76.2% (active)
11,O=C(c1cc(-c2cccc(O)c2)on1)N1CCc2ccccc2C1,33.5% (active)
12,Cc1ccc(-c2noc(CCC(=O)Nc3ccccc3N3CCN(C)CC3)n2)cc1,-2.79% (inactive)
13,O=C(Nc1nc2ccc([N+](=O)[O-])cc2s1)c1ccc(S(=O)(=O)N2CCCc3ccccc32)cc1,74.7% (active)
14,COC(=O)c1ccc(NC(=O)c2ccccc2NS(=O)(=O)c2ccccc2)cc1,93.2% (active)
15,Cn1nc(C(F)(F)F)c(C(=O)Nc2cccc(C(F)(F)F)c2)c1SCc1ccc(Cl)cc1,63.4% (active)
16,Cc1ccc(S(=O)(=O)N(CC(=O)Nc2cccc([N+](=O)[O-])c2)Cc2ccc(Cl)cc2)cc1,88.5% (active)
17,COc1cc(NC(=O)c2cncc(-c3ccc(C#N)cc3)c2)cc(C(=O)Nc2cccc(C(F)(F)F)c2)c1,58.3% (active)
18,O=[N+]([O-])c1cc(Br)c(O)c(/C=N/Nc2nc3ccccc3s2)c1,65.6% (active)
19,O=C(/C=C/c1ccc(F)cc1)Nc1cccc(S(=O)(=O)Nc2cccc(C(F)(F)F)c2)c1,69.5% (active)
20,Cc1nnc(SC(C(=O)Nc2cc(Cl)cc(Cl)c2)c2ccccc2)[nH]c1=O (stereo not drawn),86.5% (active)
21,O=C(Nc1nnc(S(=O)(=O)N2CCCCCC2)s1)c1cccc(Br)c1,99.7% (active)
